# Measurements as given in the supplement of paper PMC8728848.
# This excerpt belongs to a sample that is enriched for the strongest signals.
# B1: SUN4 (Saccharomyces cerevisiae), P53616 (protein)
# chain: MGSSHHHHHHSSGLVPRGSHNGSIYGDLADFSGPYEKFEDGTIPCGQFPSGQGVIPISWLDEGGWSGVENTDTSTGGSCKEGSYCSYACQPGMSKTQWPSDQPSDGRSIGGLLCKDGYLYRSNTDTDYLCEWGVDAAYVVSELSNDVAICRTDYPGTENMVIPTYVQAGDSLPLTVVDQDTYYTWQGLKTSAAYYVNNAGISVEDACVWGSSSSGVGNWAPLNFGAGSSDGVAYLSLIPNPNNGNALNFNVKIVAADDSSTVNGECIYENGSFSGGSDGCTVSVTAGKAKFVLYN
# Tests used:
# Test in all cases: glycan array binding signal (z-score within array); higher = stronger binding
# Conditions in all cases: glycan notation: IUPAC condensed, linker removed; mutation: Q318A
# [1] = target: Fuc(a1-2)Gal(b1-3)GalNAc(b1-4)[Neu5Ac(a2-3)]Gal(b1-4)Glc
# In short: (§1)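 The binding signal is a Z-score computed within each array. Data were drawn from 3228 arrays in the Consortium for Functional Glycomics database, restricted to those with a known protein sequence. Scores were averaged over arrays of the same protein sequence at different concentrations or buffers, and over linkers, and negative values can be taken as non-binding.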
# [2] = target: Fuc(a1-2)Gal(b1-3)GlcNAc(b1-3)[Fuc(a1-2)Gal(b1-3)GlcNAc(b1-6)]GalNAc
# In short: as §1
# [3] = target: Fuc(a1-2)Gal(b1-4)Fuc(a1-3)]GlcNAc(b1-2)Man(a1-3)[Fuc(a1-2)Gal(b1-4)[Fuc(a1-3)]GlcNAc(b1-2)Man(a1-6)]Man(b1-4)GlcNAc(b1-4)GlcNAc
# In short: as §1
# Fuc(a1-2)Gal(b1-4)GlcNAc = target: Fuc(a1-2)Gal(b1-4)GlcNAc
# In short: as §1
# [4] = target: Fuc(a1-2)Gal(b1-4)GlcNAc(b1-2)Man(a1-3)[Fuc(a1-2)Gal(b1-4)GlcNAc(b1-2)Man(a1-6)]Man(b1-4)GlcNAc(b1-4)GlcNAc
# In short: as §1
# [5] = target: Fuc(a1-2)Gal(b1-4)GlcNAc(b1-3)Gal(b1-4)GlcNAc(b1-2)Man(a1-3)[Fuc(a1-2)Gal(b1-4)GlcNAc(b1-3)Gal(b1-4)GlcNAc(b1-2)Man(a1-6)]Man(b1-4)GlcNAc(b1-4)GlcNAc
# In short: as §1
# [6] = target: Fuc(a1-2)[Gal(a1-3)]Gal(b1-4)GlcNAc(b1-2)Man(a1-3)[Fuc(a1-2)[Gal(a1-3)]Gal(b1-4)GlcNAc(b1-2)Man(a1-6)]Man(b1-4)GlcNAc(b1-4)GlcNAc
# In short: as §1
# [7] = target: Fuc(a1-2)[GalNAc(a1-3)]Gal(b1-4)GlcNAc(b1-2)Man
# In short: as §1
# [8] = target: Fuc(a1-2)[GalNAc(a1-3)]Gal(b1-4)GlcNAc(b1-3)Gal(b1-4)GlcNAc
# In short: as §1
# [9] = target: Fuc(a1-2)[GalNAc(a1-3)]Gal(b1-4)GlcNAc(b1-3)GalNAc
# In short: as §1
# [10] = target: Fuc(a1-3)[Gal(b1-4)]GlcNAc6S
# In short: as §1
# Gal(a1-3)Gal(b1-4)GlcNAc = target: Gal(a1-3)Gal(b1-4)GlcNAc
# In short: as §1
# Gal(a1-4)Gal(b1-4)Glc = target: Gal(a1-4)Gal(b1-4)Glc
# In short: as §1
# [11] = target: Gal(b1-3)GalNAc(b1-4)Gal(b1-4)Glc
# In short: as §1
# [12] = target: Gal(b1-3)GlcNAc(b1-3)Gal(b1-4)GlcNAc(b1-3)Gal(b1-4)GlcNAc(b1-2)[Gal(b1-3)GlcNAc(b1-3)Gal(b1-4)GlcNAc(b1-3)Gal(b1-4)GlcNAc(b1-6)]Man(a1-6)[Gal(b1-3)GlcNAc(b1-3)Gal(b1-4)GlcNAc(b1-3)Gal(b1-4)GlcNAc(b1-2)Man(a1-3)]Man(b1-4)GlcNAc(b1-4)[Fuc(a1-6)]GlcNAc
# In short: as §1
# [13] = target: Gal(b1-3)GlcNAc(b1-6)Gal(b1-4)GlcNAc
# In short: as §1
# [14] = target: Gal(b1-3)GlcNAc(b1-6)[Gal(b1-3)]GalNAc
# In short: as §1
# Gal(b1-4)Gal = target: Gal(b1-4)Gal
# In short: as §1
# Gal(b1-4)GlcNAc(b1-2)Man = target: Gal(b1-4)GlcNAc(b1-2)Man
# In short: as §1
# [15] = target: Gal(b1-4)GlcNAc(b1-2)Man(a1-3)[Gal(b1-4)GlcNAc(b1-2)Man(a1-6)][GlcNAc(b1-4)]Man(b1-4)GlcNAc(b1-4)[Fuc(a1-6)]GlcNAc
# In short: as §1
# [16] = target: Gal(b1-4)GlcNAc(b1-3)Gal(b1-4)GlcNAc(b1-3)Gal(b1-4)GlcNAc(b1-2)[Gal(b1-4)GlcNAc(b1-3)Gal(b1-4)GlcNAc(b1-3)Gal(b1-4)GlcNAc(b1-6)]Man(a1-6)[Gal(b1-4)GlcNAc(b1-3)Gal(b1-4)GlcNAc(b1-3)Gal(b1-4)GlcNAc(b1-2)Man(a1-3)]Man(b1-4)GlcNAc(b1-4)[Fuc(a1-6)]GlcNAc
# In short: as §1
# [17] = target: Gal(b1-4)GlcNAc(b1-3)Gal(b1-4)GlcNAc(b1-3)Gal(b1-4)GlcNAc(b1-3)Gal(b1-4)GlcNAc(b1-3)Gal(b1-4)GlcNAc(b1-2)Man(a1-3)[Gal(b1-4)GlcNAc(b1-3)Gal(b1-4)GlcNAc(b1-3)Gal(b1-4)GlcNAc(b1-3)Gal(b1-4)GlcNAc(b1-3)Gal(b1-4)GlcNAc(b1-2)Man(a1-6)]Man(b1-4)GlcNAc(b1-4)[Fuc(a1-6)]GlcNAc
# In short: as §1
# GalNAc(a1-3)GalNAc = target: GalNAc(a1-3)GalNAc
# In short: as §1
# GalNAc(b1-4)Gal(b1-4)Glc = target: GalNAc(b1-4)Gal(b1-4)Glc
# In short: as §1
# GalNAc(b1-4)GlcNAc = target: GalNAc(b1-4)GlcNAc
# In short: as §1
# [18] = target: Glc(a1-6)Glc(a1-6)Glc(a1-6)Glc
# In short: as §1
# [19] = target: GlcNAc(b1-2)Man(a1-3)[GlcNAc(b1-2)Man(a1-6)]Man(b1-4)GlcNAc(b1-4)GlcNAc
# In short: as §1
# [20] = target: GlcNAc(b1-2)[GlcNAc(b1-6)]Man(a1-6)[GlcNAc(b1-2)Man(a1-3)]Man(b1-4)GlcNAc(b1-4)[Fuc(a1-6)]GlcNAc
# In short: as §1
# [21] = target: GlcNAc(b1-3)Gal(b1-4)GlcNAc(b1-6)[GlcNAc(b1-3)Gal(b1-3)]GalNAc
# In short: as §1
# [22] = target: GlcNAc(b1-4)GlcNAc(b1-4)GlcNAc
# In short: as §1
binder,measurement,setting,value
B1,glycan array binding signal (z-score),[1],-0.245
same,glycan array binding signal (z-score),[2],0.442
same,glycan array binding signal (z-score),[3],2.65
same,glycan array binding signal (z-score),Fuc(a1-2)Gal(b1-4)GlcNAc,-0.67
same,glycan array binding signal (z-score),[4],-0.18
same,glycan array binding signal (z-score),[5],1.88
same,glycan array binding signal (z-score),[6],-0.077
same,glycan array binding signal (z-score),[7],-0.198
same,glycan array binding signal (z-score),[8],0.152
same,glycan array binding signal (z-score),[9],0.641
same,glycan array binding signal (z-score),[10],0.316
same,glycan array binding signal (z-score),Gal(a1-3)Gal(b1-4)GlcNAc,-0.246
same,glycan array binding signal (z-score),Gal(a1-4)Gal(b1-4)Glc,2.25
same,glycan array binding signal (z-score),[11],-0.46
same,glycan array binding signal (z-score),[12],2.21
same,glycan array binding signal (z-score),[13],-0.212
same,glycan array binding signal (z-score),[14],-0.256
same,glycan array binding signal (z-score),Gal(b1-4)Gal,-0.573
same,glycan array binding signal (z-score),Gal(b1-4)GlcNAc(b1-2)Man,0.857
same,glycan array binding signal (z-score),[15],-0.281
same,glycan array binding signal (z-score),[16],1.61
same,glycan array binding signal (z-score),[17],2.04
same,glycan array binding signal (z-score),GalNAc(a1-3)GalNAc,-1.37
same,glycan array binding signal (z-score),GalNAc(b1-4)Gal(b1-4)Glc,1.66
same,glycan array binding signal (z-score),GalNAc(b1-4)GlcNAc,0.304
same,glycan array binding signal (z-score),[18],0.21
same,glycan array binding signal (z-score),[19],-0.045
same,glycan array binding signal (z-score),[20],2.54
same,glycan array binding signal (z-score),[21],0.161
same,glycan array binding signal (z-score),[22],0.057
